# Measured values taken from PubChem BioAssay.
# Results with a measured potency or affinity are listed apart. Active and inactive are the calls of the source.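 Rule for the calls: active = a fitted half-maximal concentration no higher than twice the top valid tested dose, with signal falling as cells die; inconclusive = flat curve between -70% and -30%, or poor fit; inactive = the rest, including signal rising instead of falling.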
# Experiment: HeLa cell cytotoxicity, dose response, cytotoxicity control, ATP luminescence, cherry-pick samples (AID 687004);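 note: 0% = neutral control median and -100% = staurosporine 10 µM control median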
# Conditions: HeLa viability, ATP luminescence (CellTiter-Glo), 48 h; series mostly up to 26 µM; activity change, negative = cytotoxicity: at the top concentration
row,SMILES,"activity change, negative = cytotoxicity"
1,CO[C@@H]1CN(C)C(=O)c2ccc(NC(=O)NC(C)C)cc2OC[C@H](C)NC[C@@H]1C,-3.06% (inactive)
2,COc1ccc(NC(=O)N(C)C[C@@H]2OCCCC[C@H](C)Oc3ccc(NC(=O)Nc4ccc5c(c4)OCO5)cc3C(=O)N([C@H](C)CO)C[C@@H]2C)cc1,9.47% (inactive)
3,COc1ccc(-c2cnc3c(c2)C(=O)N([C@H](C)CO)C[C@H](C)[C@H](CN(C)Cc2ccc(F)cc2)O3)cc1,-0.884% (inactive)
4,Cc1cc(C(=O)NC(=S)Nc2ccccc2N2CCCC2)ccc1[N+](=O)[O-],-10.9% (inactive)
5,COc1ccccc1CNC(=O)COc1ccc2c(c1)CCC2,0.236% (inactive)
6,CCC(=O)N1C[C@H](O)COC[C@@H]2O[C@@H](CC(=O)NCc3ccccc3Cl)CC[C@H]21,-4.31% (inactive)
